Assay results as given in the supplement of paper PMC8728848.
The sample as a whole holds a higher share of the strongest signals than the screen did.

B1: MIC13 (Toxoplasma gondii), A0A125YWL1 (protein)
chain: IQLRQHRNGLGVEQSFVSEETDIVGGRISSLQAELDSYCHNRYKQLCDGGNKKFCDKTGVARYGTGIQSQQTAEWRCYFAEVLKPSGRKVQCVDDCGNYFPCLGVVDPNDTFHATAHNQILNFIKDGVEKHCSPFQMAGNNYCQGVLADTVARKDTGTASQKAKAWRCYKKDSLTYEARSICVDNCGGEIECPGGRSETSGELLSQHYTREKELQKVIESQSAPCHDACVATPINPPICADTESLLQSTKRSRAQRFIDDACQKLFNCHCKKDKKFCTTVVARKDRGRAGSQNDAEWRCYSLEELDFQKTNPSCIDECGNELPCQGAVPEESTHHITWTKLPSKIDEATQKFCTERQRAANDYCASEFADSLARYGPGAGDQTSQFRCIKKAAMRADAEGQCADSCKGTETCGGGRSRLDGPLSVDDVLNAHEGISEAMKSASTEC
B2: Epa23 (Candida glabrata) (protein)
chain: MGSSHHHHHHSSGLVPRGSHMIPNPFEGTINNFPSGCSPNHGLYNRGLTMELYNYSYIHPQSIQSYFNTSTLKKMEKGQCWDPSYLDVNYPRTGYKTHNRFAKVNGIDGILDFEFNPTRSCVPSKGQLPQNYNYPLQFTLSNFTMLLYGYFKPKVTAKHTFTIFADDLLFLNFGAGNAFDCCQQQDTIDDFGNYQAYALWGSDTQQNTLTVNLDANIYYPIRMFYNNRDFKGALNMYFTTDESNTKINDFSGYLFNIPDSSEGCPAHISYETECGNVSG

Assays:
Test in all cases: glycan array binding signal (z-score within array); higher = stronger binding
Settings in all cases: glycan notation: IUPAC condensed, linker removed
[1] = target: Gal(b1-3)GalNAc(b1-4)[Neu5Gc(a2-3)]Gal(b1-4)Glc
Procedure, shortened: (§1)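 Glycan array data were curated from 3228 arrays in the Consortium for Functional Glycomics database and kept only where the protein sequence was available. Glycan names were converted to IUPAC-condensed notation, and columns mapping to the same glycan were averaged. The binding signal is a within-array Z-score, averaged across arrays of the same protein sequence at different concentrations or buffers and across linkers. Negative Z-scores can be read as non-binding.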

Neu(a2-3)Gal(b1-4)Glc = target: Neu(a2-3)Gal(b1-4)Glc
Procedure, shortened: as §1

Neu(a2-6)Gal(b1-4)Glc = target: Neu(a2-6)Gal(b1-4)Glc
Procedure, shortened: as §1

[2] = target: Neu5Ac(a2-3)Gal(b1-3)GalNAc(b1-4)Gal(b1-4)Glc
Procedure, shortened: as §1

[3] = target: Neu5Ac(a2-3)Gal(b1-3)GlcNAc(b1-3)[Fuc(a1-3)[Gal(b1-4)]GlcNAc(b1-6)]Gal(b1-4)Glc
Procedure, shortened: as §1

[4] = target: Neu5Ac(a2-3)Gal(b1-4)[Fuc(a1-3)]GlcNAc6S(b1-3)Gal(b1-4)Glc
Procedure, shortened: as §1

[5] = target: Neu5Ac(a2-3)Gal6S(b1-4)[Fuc(a1-3)]GlcNAc6S(b1-3)Gal(b1-4)Glc
Procedure, shortened: as §1

[6] = target: Neu5Ac(a2-6)Gal(b1-4)GlcNAc(b1-3)[Neu5Ac(a2-6)Gal(b1-4)GlcNAc(b1-6)]Gal(b1-4)Glc
Procedure, shortened: as §1

[7] = target: Neu5Ac(a2-9)Neu5Ac(a2-3)Gal(b1-4)Glc
Procedure, shortened: as §1

Neu5Gc(a2-3)Gal(b1-4)Glc = target: Neu5Gc(a2-3)Gal(b1-4)Glc
Procedure, shortened: as §1

[8] = target: Glc(a1-6)Glc(a1-6)Glc(a1-6)Glc
Procedure, shortened: as §1

[9] = target: GlcNAc(b1-2)[GlcNAc(b1-4)]Man(a1-3)[GlcNAc(b1-2)Man(a1-6)]Man(b1-4)GlcNAc(b1-4)GlcNAc
Procedure, shortened: as §1

[10] = target: GlcNAc(b1-3)Gal(b1-4)GlcNAc(b1-2)Man(a1-3)[GlcNAc(b1-3)Gal(b1-4)GlcNAc(b1-2)Man(a1-6)]Man(b1-4)GlcNAc(b1-4)[Fuc(a1-6)]GlcNAc
Procedure, shortened: as §1

[11] = target: GlcNAc(b1-3)Gal(b1-4)GlcNAc(b1-3)Gal(b1-4)GlcNAc(b1-2)Man(a1-3)[GlcNAc(b1-3)Gal(b1-4)GlcNAc(b1-3)Gal(b1-4)GlcNAc(b1-2)Man(a1-6)]Man(b1-4)GlcNAc(b1-4)[Fuc(a1-6)]GlcNAc
Procedure, shortened: as §1

[12] = target: GlcNAc(b1-3)Gal(b1-4)GlcNAc(b1-3)Gal(b1-4)GlcNAc(b1-2)[GlcNAc(b1-3)Gal(b1-4)GlcNAc(b1-3)Gal(b1-4)GlcNAc(b1-6)]Man(a1-6)[GlcNAc(b1-3)Gal(b1-4)GlcNAc(b1-3)Gal(b1-4)GlcNAc(b1-2)Man(a1-3)]Man(b1-4)GlcNAc(b1-4)[Fuc(a1-6)]GlcNAc
Procedure, shortened: as §1

GlcNAc(b1-3)GalNAc = target: GlcNAc(b1-3)GalNAc
Procedure, shortened: as §1

Kdn(a2-3)Gal(b1-4)Glc = target: Kdn(a2-3)Gal(b1-4)Glc
Procedure, shortened: as §1

[13] = target: Man(a1-2)Man(a1-3)[Man(a1-2)Man(a1-6)]Man(a1-6)[Man(a1-2)Man(a1-2)Man(a1-3)]Man
Procedure, shortened: as §1

[14] = target: Man(a1-3)[Man(a1-6)]Man(a1-6)[Man(a1-2)Man(a1-3)]Man(b1-4)GlcNAc(b1-4)GlcNAc
Procedure, shortened: as §1

[15] = target: Man(a1-3)[Man(a1-6)]Man(a1-6)[Man(a1-3)]Man
Procedure, shortened: as §1

[16] = target: Neu5Ac(a2-3)Gal(b1-3)GalNAc(b1-4)[Neu5Ac(a2-3)]Gal(b1-4)Glc
Procedure, shortened: as §1

[17] = target: Neu5Ac(a2-3)Gal(b1-3)GalNAc6S
Procedure, shortened: as §1

[18] = target: Neu5Ac(a2-3)Gal(b1-3)[Fuc(a1-4)]GlcNAc
Procedure, shortened: as §1

[19] = target: Neu5Ac(a2-3)Gal(b1-4)GlcNAc(b1-2)Man(a1-3)[Neu5Ac(a2-3)Gal(b1-4)GlcNAc(b1-2)Man(a1-6)]Man(b1-4)GlcNAc(b1-4)GlcNAc
Procedure, shortened: as §1

[20] = target: Neu5Ac(a2-3)Gal(b1-4)GlcNAc(b1-2)[Neu5Ac(a2-3)Gal(b1-4)GlcNAc(b1-4)]Man(a1-3)[GlcNAc(b1-4)][Neu5Ac(a2-3)Gal(b1-4)GlcNAc(b1-4)Man(a1-6)]Man(b1-4)GlcNAc(b1-4)GlcNAc
Procedure, shortened: as §1

[21] = target: Neu5Ac(a2-3)Gal(b1-4)[Fuc(a1-3)]GlcNAc(b1-3)Gal(b1-4)GlcNAc
Procedure, shortened: as §1

[22] = target: Neu5Ac(a2-3)[GalNAc(b1-4)]Gal(b1-4)GlcNAc
Procedure, shortened: as §1

[23] = target: Neu5Ac(a2-6)Gal(b1-4)GlcNAc(b1-6)[Gal(b1-3)GlcNAc(b1-3)]Gal(b1-4)Glc
Procedure, shortened: as §1

[24] = target: Neu5Ac(a2-8)Neu5Ac(a2-3)[GalNAc(b1-4)]Gal(b1-4)Glc
Procedure, shortened: as §1

[25] = target: Neu5Ac9Ac(a2-3)Gal(b1-4)GlcNAc
Procedure, shortened: as §1

[26] = target: Neu5Ac9Ac(a2-6)Gal(b1-4)GlcNAc
Procedure, shortened: as §1

[27] = target: Neu5Gc(a2-3)Gal(b1-4)GlcNAc
Procedure, shortened: as §1

[28] = target: Neu5Gc(a2-8)Neu5Gc(a2-3)Gal(b1-4)GlcNAc
Procedure, shortened: as §1

[29] = target: Neu5Gc(b2-6)Gal(b1-4)GlcNAc
Procedure, shortened: as §1

Binder	glycan array binding signal (z-score) [1]	glycan array binding signal (z-score) (Neu(a2-3)Gal(b1-4)Glc)	glycan array binding signal (z-score) (Neu(a2-6)Gal(b1-4)Glc)	glycan array binding signal (z-score) [2]	glycan array binding signal (z-score) [3]	glycan array binding signal (z-score) [4]	glycan array binding signal (z-score) [5]	glycan array binding signal (z-score) [6]	glycan array binding signal (z-score) [7]	glycan array binding signal (z-score) (Neu5Gc(a2-3)Gal(b1-4)Glc)	glycan array binding signal (z-score) [8]	glycan array binding signal (z-score) [9]	glycan array binding signal (z-score) [10]	glycan array binding signal (z-score) [11]	glycan array binding signal (z-score) [12]	glycan array binding signal (z-score) (GlcNAc(b1-3)GalNAc)	glycan array binding signal (z-score) (Kdn(a2-3)Gal(b1-4)Glc)	glycan array binding signal (z-score) [13]	glycan array binding signal (z-score) [14]	glycan array binding signal (z-score) [15]	glycan array binding signal (z-score) [16]	glycan array binding signal (z-score) [17]	glycan array binding signal (z-score) [18]	glycan array binding signal (z-score) [19]	glycan array binding signal (z-score) [20]	glycan array binding signal (z-score) [21]	glycan array binding signal (z-score) [22]	glycan array binding signal (z-score) [23]	glycan array binding signal (z-score) [24]	glycan array binding signal (z-score) [25]	glycan array binding signal (z-score) [26]	glycan array binding signal (z-score) [27]	glycan array binding signal (z-score) [28]	glycan array binding signal (z-score) [29]
B1	-0.151	-0.234	-0.287	-0.287	-0.243	0.435	2.31	-0.287	8.12	-0.038																								
B2											-0.278	-0.21	-0.199	-0.176	-0.093	-0.243	-0.263	-0.233	-0.22	-0.232	-0.24	-0.246	-0.296	-0.249	-0.243	-0.288	-0.198	-0.13	-0.297	-0.225	-0.239	-0.274	-0.215	-0.194
